“And” between values parts separate entries of the source, which are not always exact repeats. Equal values may be shown once. Inconclusive results are not listed. A structure can be active in one record and inactive in another. The source made the active and inactive calls. Rule for the calls: active = hit-call score of the fitted dose curve at least 0.9, where 1 is the maximum; inconclusive = response in the unintended direction; inactive = score below 0.9.
What was measured:
[1] = biological target: rat Mineralocorticoid Receptor (MR), Nr3c2 (gene 25672) (UniProt P22199); test: NVS_NR_rMR: NovaScreen (NVS) Nuclear Receptor Binding Assay for rat Mineralocorticoid Receptor (MR) (AID 2283355)
Method in brief: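 Adrenalectomized rat brain supernatant was dosed with test chemical, then radioligand binding was measured by scintillation counting at 24 h. Initial testing ran in duplicate at 25 uM, followed by concentration series for actives.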

[2] = biological target: Estrogen receptor (Homo sapiens) + Estrogen receptor beta (Homo sapiens) (UniProt P03372+Q92731); test: OT_ER_ERaERb_1440: Odyssey Thera (OT) 24-hour HEK293T Protein-Complementation Assay for Estrogen Receptor-alpha/-beta Homodimer (AID 2283356);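 note: heteromer of ER alpha and ER beta binding domains; hits raise reporter fluorescence and both agonists and antagonists give an increase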
Method in brief: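 24 h exposure; HEK293T PCA cells with ERα/ERβ LBD fragments; signal rise in nuclear or whole-cell fluorescence over vehicle.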

[3] = biological target: PGR (gene 5241) (UniProt P06401); test: NVS_NR_hPR: NovaScreen (NVS) Nuclear Receptor Binding Assay for human Progestron Receptor (PR) (AID 2283360);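 note: active means loss of bound radioligand signal versus DMSO baseline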
Method in brief: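 Cell-free radioligand binding using receptor protein extracted from T47D cells, read by scintillation counting 18 hours after dosing. Loss of signal relative to DMSO baseline indicates displacement; primary screen single concentration 25 uM in duplicate, actives followed in concentration series.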

[4] = biological target: Glucocorticoid receptor (Homo sapiens) (UniProt P04150); test: NVS_NR_hGR: NovaScreen (NVS) Nuclear Receptor Binding Assay for human Glucocorticoid Receptor (GR) (AID 2283363);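 for AC50: activity is loss of specific radioligand binding signal relative to DMSO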
Method in brief: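 Competitive displacement of a labelled ligand was measured on cell-free receptor preparations after 16 h exposure. Initial testing used 25 uM in duplicate with plate controls; confirmed actives went into concentration series.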

[5] = biological target: Nuclear receptor subfamily 1 group I member 2 (Homo sapiens) (UniProt O75469); test: NVS_NR_hPXR: NovaScreen (NVS) Nuclear Receptor Binding Assay for human Pregnane X Receptor (PXR) (AID 2283365);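 note: a drop in FRET signal versus DMSO baseline means the compound binds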
Method in brief: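 Read-out: TR-FRET, human PXR, 2 h post-dosing, cell-free. Loss of signal vs DMSO taken as binding activity; 25 uM primary, concentration series secondary.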

[6] = biological target: rat Androgen Receptor (AR), Ar (gene 24208) (UniProt P15207); test: NVS_NR_rAR: NovaScreen (NVS) Nuclear Receptor Binding Assay for rat Androgen Receptor (AR) (AID 2283366)
Method in brief: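 Cell-free radioligand binding on extracts of prostate from testosterone-pretreated rats, read by filter-based scintillation counting 18 h after dosing. Loss of bound signal fitted positively versus DMSO; primary screen in duplicate at 25 uM, actives followed up in concentration series.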

[7] = biological target: guinea pig Sigma Receptor, Non-selective Binding, SIGMAR1 (gene 100135589) (UniProt Q60492); test: NVS_OR_gSIGMA_NonSelective: NovaScreen (NVS) Nuclear Receptor Binding Assay for guinea pig Sigma Receptor, Non-selective Binding (AID 2283367)
Method in brief: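 gp brain membr., radioligand displacement, 1 h, filtration + scint. counting; DMSO = baseline; 25 uM x2 primary, conc.-response confirm.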

[8] = biological target: Peroxisome proliferator-activated receptor gamma (Homo sapiens) (UniProt P37231); test: NVS_NR_hPPARg: NovaScreen (NVS) Nuclear Receptor Binding Assay for human Peroxisome Proliferator-activated Receptor gamma (PPARg) (AID 2283370)
Method in brief: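 Extracted receptor protein, cell-free; compound incubated 2 h then fluorescence polarization read. Baseline: DMSO. Actives from 25 uM duplicate screen re-run across concentrations.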

[9] = biological target: mouse Estrogen Receptor alpha (Era), Esr1 (gene 13982) (UniProt P19785); test: NVS_NR_mERa: NovaScreen (NVS) Nuclear Receptor Binding Assay for mouse Estrogen Receptor alpha (Era) (AID 2283378);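 note: hit means loss of bound radioligand signal relative to DMSO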
Method in brief: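 Measurements come from scintillation counting after filtration, taken 18 hours after chemicals were added to a cell-free mouse Era preparation with radioligand. Screening was duplicate at 25 uM, with concurrent positive and negative controls and confirmatory concentration series for actives.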

[10] = tested on: guinea pig Dopamine Transporter (DAT), gene 100714898; test: NVS_TR_gDAT: NovaScreen (NVS) Transporter Assay for guinea pig Dopamine Transporter (DAT) (AID 2283369);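 note: active compounds lower bound radioligand signal relative to DMSO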
Method in brief: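 Primary pass: duplicate wells at 25 uM, threshold e.g. 30% inhibition. Follow-up: singleton concentration-response, highest 50 uM. Radioligand binding on guinea pig striatal membranes, 2 h, filtration scintillation detection.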

[11] = biological target: human Norepinephrine Transporter (NET), SLC6A2 (gene 6530) (UniProt P23975); test: NVS_TR_hNET: NovaScreen (NVS) Transporter Assay for human Norepinephrine Transporter (NET) (AID 2283377);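 note: cell-free membrane protein extracted from CHO cells expressing human NET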;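 for AC50: displacement of radioligand from human NET seen as loss of scintillation signal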
Method in brief: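 Scintillation counts of filter-retained radioligand served as the readout, taken 1 h post-dosing in a cell-free CHO-derived system. Test chemicals ran first at 25 uM in duplicate; confirmed hits were retested across concentrations.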

[12] = biological target: Retinoic acid receptor alpha (Homo sapiens) (UniProt P10276); test: NVS_NR_hRARa_Agonist: NovaScreen (NVS) Nuclear Receptor Binding Assay for human Retinoic Acid Alpha Receptor Agonism (RAR) (AID 2283361)
Method in brief: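 Readout is time-resolved fluorescence resonance energy transfer after a 2 h exposure of cell-free extracted receptor protein. Initial testing used 25 uM in duplicate, with concentration-response follow-up for active chemicals.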

[13] = biological target: human Thyroid Receptor Alpha (TRa), THRA (gene 7067) (UniProt P10827); test: NVS_NR_hTRa_Antagonist: NovaScreen (NVS) Nuclear Receptor Binding Assay for human Thyroid Receptor Alpha Antagonism (TRa) (AID 2283362);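 note: activity is loss of signal relative to DMSO baseline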
Method in brief: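 In this biochemical format, receptor protein is dosed with chemical and read after 1 hour via AlphaLISA. Decreases from the DMSO baseline indicate antagonist activity; screening used 25 uM in duplicate before concentration-response confirmation.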

[14] = biological target: Retinoic acid receptor alpha (Homo sapiens) (UniProt P10276); test: NVS_NR_hRAR_Antagonist: NovaScreen (NVS) Nuclear Receptor Binding Assay for human Retinoic Acid Alpha Receptor Antagonism (RAR) (AID 2283358)
Method in brief: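 TR-FRET, cell-free, antagonist format; 2 h incubation after dosing; DMSO = baseline; signal loss fitted; 25 uM duplicate primary, then conc. series.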

[15] = biological target: human Peroxisome Proliferator-activated Receptor alpha (PPARa), PPARA (gene 5465) (UniProt Q07869); test: NVS_NR_hPPARa: NovaScreen (NVS) Nuclear Receptor Binding Assay for human Peroxisome Proliferator-activated Receptor alpha (PPARa) (AID 2283359);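 note: activity means loss of TR-FRET signal versus DMSO baseline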
Method in brief: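 Chemicals were first screened in duplicate at 25 uM, and active ones were retested across concentration series. Binding was monitored by TR-FRET one hour after dosing, with decreased signal against DMSO counted as activity.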

[16] = biological target: Norway rat Vesicular Monoamine Transporter (VMAT2), neurotransmitter transporter, Slc18a2 (gene 25549) (UniProt Q01827); test: NVS_TR_rVMAT2: NovaScreen (NVS) Transporter Assay for Norway rat Vesicular Monoamine Transporter (VMAT2), neurotransmitter transporter (AID 2283376);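 note: actives lower the bound radioligand signal below the DMSO level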
Method in brief: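 Tissue: rat forebrain extract. Format: competitive radioligand binding, cell-free. Timepoint: 1 h. Readout: filter radiodetection/scintillation. Screen: 25 uM in duplicate, then concentration series for actives. Baseline: DMSO.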

[17] = biological target: human Serotonin Transporter (SERT), SLC6A4 (gene 6532) (UniProt P31645); test: NVS_TR_hSERT: NovaScreen (NVS) Transporter Assay for human Serotonin Transporter (SERT) (AID 2283372)
Method in brief: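 Radioligand binding to native SERT in human platelet membranes, read by filter-based scintillation counting 1 h after dosing. Primary screen in duplicate at 25 uM; actives followed up in concentration series; loss of signal versus DMSO baseline.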

[18] = biological target: rat Serotonin Transporter (SERT), Slc6a4 (gene 25553) (UniProt P31652); test: NVS_TR_rSERT: NovaScreen (NVS) Transporter Assay for rat Serotonin Transporter (SERT) (AID 2283375)
Method in brief: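 Using rat forebrain membrane SERT, test chemicals compete with a radioligand for 1 hour, and bound counts are taken by filter-based scintillation. Screening starts at 25 uM in duplicate, followed by concentration series for actives.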

[19] = tested on: rat Norepinephrine Transporter (NET), gene 83511; test: NVS_TR_rNET: NovaScreen (NVS) Transporter Assay for rat Norepinephrine Transporter (NET) (AID 2283373)
Method in brief: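 Rat forebrain membranes; radioligand binding measured by filter-based scintillation counting 1 hour after dosing. Loss of specific binding versus DMSO baseline scored; primary screen in duplicate at 25 uM, actives followed up in concentration series.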

Sequence of Estrogen receptor (Homo sapiens) + Estrogen receptor beta (Homo sapiens) (P03372 whole entry, looked up, the tested form may be a part): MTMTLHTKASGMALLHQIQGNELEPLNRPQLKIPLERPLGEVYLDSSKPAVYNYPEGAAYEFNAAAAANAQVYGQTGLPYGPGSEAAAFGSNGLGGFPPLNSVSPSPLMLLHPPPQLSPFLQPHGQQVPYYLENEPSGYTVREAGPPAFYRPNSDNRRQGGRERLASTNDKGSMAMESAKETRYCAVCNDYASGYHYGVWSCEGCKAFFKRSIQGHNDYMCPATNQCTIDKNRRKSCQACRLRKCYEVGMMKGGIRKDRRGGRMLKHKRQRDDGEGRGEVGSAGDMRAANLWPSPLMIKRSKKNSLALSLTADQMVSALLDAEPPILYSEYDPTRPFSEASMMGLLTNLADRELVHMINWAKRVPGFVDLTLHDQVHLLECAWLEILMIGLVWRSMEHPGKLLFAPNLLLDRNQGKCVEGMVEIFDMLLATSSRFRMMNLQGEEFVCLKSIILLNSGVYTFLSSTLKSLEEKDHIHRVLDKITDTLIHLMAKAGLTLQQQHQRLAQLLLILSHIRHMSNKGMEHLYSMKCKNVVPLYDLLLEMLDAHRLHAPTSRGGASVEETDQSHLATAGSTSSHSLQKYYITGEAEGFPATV
Sequence of Estrogen receptor (Homo sapiens) + Estrogen receptor beta (Homo sapiens) (Q92731 whole entry, looked up, the tested form may be a part): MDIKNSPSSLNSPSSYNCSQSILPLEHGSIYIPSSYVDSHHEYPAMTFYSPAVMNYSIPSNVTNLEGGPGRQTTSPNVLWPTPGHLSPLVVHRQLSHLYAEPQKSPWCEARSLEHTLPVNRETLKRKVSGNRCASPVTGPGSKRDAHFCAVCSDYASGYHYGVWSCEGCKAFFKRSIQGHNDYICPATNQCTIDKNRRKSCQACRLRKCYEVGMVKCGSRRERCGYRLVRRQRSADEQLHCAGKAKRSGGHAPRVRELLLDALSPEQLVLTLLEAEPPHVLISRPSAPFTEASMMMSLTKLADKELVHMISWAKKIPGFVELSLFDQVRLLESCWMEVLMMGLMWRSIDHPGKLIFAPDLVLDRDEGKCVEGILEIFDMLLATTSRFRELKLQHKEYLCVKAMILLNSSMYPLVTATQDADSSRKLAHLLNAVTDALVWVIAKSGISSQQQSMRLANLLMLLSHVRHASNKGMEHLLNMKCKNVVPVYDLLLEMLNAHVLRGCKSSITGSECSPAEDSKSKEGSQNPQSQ
Sequence of Peroxisome proliferator-activated receptor gamma (Homo sapiens) (P37231 whole entry, looked up): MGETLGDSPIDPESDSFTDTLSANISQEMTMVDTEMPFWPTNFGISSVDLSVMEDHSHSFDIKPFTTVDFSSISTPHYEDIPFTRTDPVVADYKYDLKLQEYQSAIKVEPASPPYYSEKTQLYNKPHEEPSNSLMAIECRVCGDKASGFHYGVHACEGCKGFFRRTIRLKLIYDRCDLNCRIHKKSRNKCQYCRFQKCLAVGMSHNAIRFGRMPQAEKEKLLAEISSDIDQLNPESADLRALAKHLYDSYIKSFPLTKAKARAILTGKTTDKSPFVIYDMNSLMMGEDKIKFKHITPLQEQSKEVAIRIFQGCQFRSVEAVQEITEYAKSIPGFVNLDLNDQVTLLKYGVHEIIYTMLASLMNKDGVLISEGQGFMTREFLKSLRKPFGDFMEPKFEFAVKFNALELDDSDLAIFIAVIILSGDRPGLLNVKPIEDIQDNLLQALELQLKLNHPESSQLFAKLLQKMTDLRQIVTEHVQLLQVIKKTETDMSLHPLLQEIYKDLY
Sequence of Norway rat Vesicular Monoamine Transporter (VMAT2), neurotransmitter transporter, Slc18a2 (gene 25549) (Q01827 whole entry, looked up): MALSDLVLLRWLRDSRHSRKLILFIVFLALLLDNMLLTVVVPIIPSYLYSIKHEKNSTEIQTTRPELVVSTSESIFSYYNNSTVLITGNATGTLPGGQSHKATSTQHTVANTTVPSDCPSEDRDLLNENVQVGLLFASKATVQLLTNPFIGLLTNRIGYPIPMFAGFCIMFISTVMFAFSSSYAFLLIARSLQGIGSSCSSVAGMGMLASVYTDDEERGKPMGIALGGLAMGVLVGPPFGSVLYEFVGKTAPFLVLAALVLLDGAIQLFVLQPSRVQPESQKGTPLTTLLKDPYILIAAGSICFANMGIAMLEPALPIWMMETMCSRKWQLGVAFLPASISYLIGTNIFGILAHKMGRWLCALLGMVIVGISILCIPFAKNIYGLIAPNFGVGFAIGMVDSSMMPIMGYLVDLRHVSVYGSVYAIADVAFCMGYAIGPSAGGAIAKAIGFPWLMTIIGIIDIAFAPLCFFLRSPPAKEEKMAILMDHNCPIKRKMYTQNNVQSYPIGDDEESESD
Sequence of Retinoic acid receptor alpha (Homo sapiens) (P10276 whole entry, looked up): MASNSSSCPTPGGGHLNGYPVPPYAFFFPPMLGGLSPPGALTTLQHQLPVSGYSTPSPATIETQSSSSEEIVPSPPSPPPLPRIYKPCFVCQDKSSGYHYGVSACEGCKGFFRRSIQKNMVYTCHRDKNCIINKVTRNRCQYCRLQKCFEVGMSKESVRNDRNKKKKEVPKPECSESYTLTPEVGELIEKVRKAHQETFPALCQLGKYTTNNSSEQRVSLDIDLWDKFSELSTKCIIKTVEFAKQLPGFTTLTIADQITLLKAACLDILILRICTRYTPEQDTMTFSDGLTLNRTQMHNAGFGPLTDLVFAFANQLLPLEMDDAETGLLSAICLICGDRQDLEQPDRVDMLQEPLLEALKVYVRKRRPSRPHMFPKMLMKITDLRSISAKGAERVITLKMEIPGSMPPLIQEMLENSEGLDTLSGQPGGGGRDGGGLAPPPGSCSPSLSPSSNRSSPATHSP
Sequence of rat Androgen Receptor (AR), Ar (gene 24208) (P15207 whole entry, looked up): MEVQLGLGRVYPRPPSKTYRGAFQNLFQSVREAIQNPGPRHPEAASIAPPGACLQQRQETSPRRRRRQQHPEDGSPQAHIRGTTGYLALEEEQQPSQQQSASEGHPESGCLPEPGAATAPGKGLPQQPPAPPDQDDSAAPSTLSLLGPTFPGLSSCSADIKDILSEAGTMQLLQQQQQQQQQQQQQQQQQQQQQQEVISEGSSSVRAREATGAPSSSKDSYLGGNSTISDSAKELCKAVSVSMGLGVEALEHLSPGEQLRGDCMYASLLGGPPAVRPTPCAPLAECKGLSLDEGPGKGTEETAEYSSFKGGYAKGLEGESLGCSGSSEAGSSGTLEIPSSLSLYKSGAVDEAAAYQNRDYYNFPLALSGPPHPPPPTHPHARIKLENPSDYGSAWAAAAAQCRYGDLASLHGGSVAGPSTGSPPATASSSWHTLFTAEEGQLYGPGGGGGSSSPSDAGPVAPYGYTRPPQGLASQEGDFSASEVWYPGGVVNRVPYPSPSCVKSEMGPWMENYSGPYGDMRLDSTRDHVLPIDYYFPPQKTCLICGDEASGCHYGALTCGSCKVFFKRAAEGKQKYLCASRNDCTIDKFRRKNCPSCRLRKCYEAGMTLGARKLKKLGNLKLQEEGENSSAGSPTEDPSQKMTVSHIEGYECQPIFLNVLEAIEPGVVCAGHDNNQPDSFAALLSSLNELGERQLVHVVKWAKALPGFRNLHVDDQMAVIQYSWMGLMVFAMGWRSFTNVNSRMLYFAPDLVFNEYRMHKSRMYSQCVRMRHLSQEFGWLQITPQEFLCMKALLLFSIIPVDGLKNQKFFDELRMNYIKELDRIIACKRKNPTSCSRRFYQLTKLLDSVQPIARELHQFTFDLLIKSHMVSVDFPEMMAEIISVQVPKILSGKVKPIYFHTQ
Sequence of PGR (gene 5241) (P06401 whole entry, looked up): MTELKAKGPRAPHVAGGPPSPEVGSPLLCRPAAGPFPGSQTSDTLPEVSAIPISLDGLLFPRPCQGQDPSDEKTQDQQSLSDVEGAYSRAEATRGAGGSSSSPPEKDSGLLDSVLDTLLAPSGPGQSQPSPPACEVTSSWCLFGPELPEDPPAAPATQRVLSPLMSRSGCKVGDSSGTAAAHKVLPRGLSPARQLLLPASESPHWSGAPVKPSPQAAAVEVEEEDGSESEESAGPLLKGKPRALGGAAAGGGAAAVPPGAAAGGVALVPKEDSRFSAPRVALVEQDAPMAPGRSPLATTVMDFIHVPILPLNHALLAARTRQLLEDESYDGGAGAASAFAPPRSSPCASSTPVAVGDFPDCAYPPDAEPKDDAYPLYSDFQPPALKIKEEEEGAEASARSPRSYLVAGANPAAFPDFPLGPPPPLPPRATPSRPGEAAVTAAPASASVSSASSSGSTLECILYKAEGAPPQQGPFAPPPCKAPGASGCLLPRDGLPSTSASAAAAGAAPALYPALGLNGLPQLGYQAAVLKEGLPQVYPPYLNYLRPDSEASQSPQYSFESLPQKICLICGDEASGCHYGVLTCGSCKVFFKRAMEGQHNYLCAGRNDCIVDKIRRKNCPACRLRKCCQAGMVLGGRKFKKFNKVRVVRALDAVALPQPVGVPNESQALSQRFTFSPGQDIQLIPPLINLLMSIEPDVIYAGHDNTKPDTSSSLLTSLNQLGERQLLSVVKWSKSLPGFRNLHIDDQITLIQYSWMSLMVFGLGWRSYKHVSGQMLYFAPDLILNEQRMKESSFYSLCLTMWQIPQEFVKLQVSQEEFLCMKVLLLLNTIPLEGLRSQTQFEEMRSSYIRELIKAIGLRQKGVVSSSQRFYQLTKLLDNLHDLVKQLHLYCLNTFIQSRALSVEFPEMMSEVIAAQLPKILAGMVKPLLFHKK
Sequence of human Thyroid Receptor Alpha (TRa), THRA (gene 7067) (P10827 whole entry, looked up): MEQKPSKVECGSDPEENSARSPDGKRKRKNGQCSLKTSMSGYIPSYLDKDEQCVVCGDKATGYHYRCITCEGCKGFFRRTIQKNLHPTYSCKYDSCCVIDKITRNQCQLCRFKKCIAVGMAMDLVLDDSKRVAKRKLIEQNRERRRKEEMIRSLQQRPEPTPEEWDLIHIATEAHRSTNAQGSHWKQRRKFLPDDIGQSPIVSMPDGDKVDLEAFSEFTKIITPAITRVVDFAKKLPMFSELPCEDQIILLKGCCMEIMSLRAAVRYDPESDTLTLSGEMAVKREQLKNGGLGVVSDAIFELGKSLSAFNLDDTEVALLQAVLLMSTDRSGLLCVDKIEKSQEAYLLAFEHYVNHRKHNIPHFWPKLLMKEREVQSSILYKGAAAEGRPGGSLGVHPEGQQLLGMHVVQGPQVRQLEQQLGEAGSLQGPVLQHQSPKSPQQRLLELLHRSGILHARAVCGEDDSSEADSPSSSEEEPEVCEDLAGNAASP

CCC(=O)O[C@H]1CC[C@H]2[C@@H]3CCC4=CC(=O)CC[C@]4(C)[C@H]3CC[C@]12C
AC50 [1]: 0.517 µM (active)
AC50 [2]: 14.9 µM (active) and 12.4 µM (active) and 14.7 µM (active)
outcome [2]: inactive
AC50 [3]: 1.04 µM (active)
AC50 [4]: 2.45 µM (active) and 896 nM (active) and 841 nM (active)
outcome [5]: inactive
AC50 [6]: 1.53 µM (active) [middle of 4 runs]
outcome [7]: inactive
outcome [8]: inactive
outcome [9]: inactive

CCOC(=O)C(O)(c1ccc(Cl)cc1)c1ccc(Cl)cc1
outcome [2]: inactive
outcome [4]: inactive
AC50 [10]: 14.3 µM (active)
AC50 [11]: 15.5 µM (active)
outcome [9]: inactive

CCCCCCCCCc1ccc(O)cc1
AC50 [2]: 36.2 µM (active) and 36 µM (active) and 48.1 µM (active)
outcome [12]: inactive
outcome [13]: inactive
outcome [8]: inactive
outcome [9]: inactive

Cc1cc(-c2ccc(N)c(C)c2)ccc1N
outcome [14]: inactive
outcome [5]: inactive
AC50 [9]: 0.999 µM (active)
outcome [9]: inactive

ClC(Cl)=C(c1ccc(Cl)cc1)c1ccc(Cl)cc1
outcome [15]: inactive
outcome [13]: inactive
outcome [16]: inactive
outcome [9]: inactive

c1ccc(-c2ccccc2)cc1
outcome [2]: inactive
outcome [11]: inactive

CCCCCCCCOC(=O)c1ccccc1C(=O)OCCCCCCCC
outcome [2]: inactive
outcome [8]: inactive
outcome [9]: inactive

CCC(C)c1cc([N+](=O)[O-])cc([N+](=O)[O-])c1O (centres undefined)
outcome [2]: inactive
outcome [8]: inactive

COS(=O)(=O)OC
outcome [12]: inactive
outcome [7]: inactive

O=C(O)C(F)(F)C(F)(F)C(F)(F)C(F)(F)C(F)(F)C(F)(F)C(F)(F)C(F)(F)C(F)(F)F
outcome [4]: inactive
AC50 [5]: 25 µM (active)
AC50 [8]: 8.21 µM (active)
AC50 [11]: 25 µM (active)
outcome [9]: inactive

Cc1ccccc1CO[C@@H]1C[C@@]2(C(C)C)CC[C@]1(C)O2
outcome [14]: inactive
AC50 [17]: 4.86 µM (active)
AC50 [18]: 6.62 µM (active)

O=NN(c1ccccc1)c1ccccc1
outcome [3]: inactive
outcome [10]: inactive
outcome [8]: inactive
AC50 [11]: 14 µM (active)

CC1=C2C[C@H]3[C@@H](CC=C4C[C@@H](O)CC[C@@]43C)[C@@H]2CC[C@]12O[C@@H]1C[C@H](C)CN[C@H]1[C@H]2C
outcome [12]: inactive
outcome [5]: inactive
outcome [17]: inactive
outcome [16]: inactive

CC(C)C(=O)OCC(C)(C)C(OC(=O)C(C)C)C(C)C (centres undefined)
outcome [2]: inactive
outcome [8]: inactive
outcome [11]: inactive
outcome [9]: inactive

CC(c1ccc(O)cc1)(c1ccc(O)cc1)c1ccc(O)cc1
AC50 [8]: 4.96 µM (active)
AC50 [9]: 0.768 µM (active)

COc1ccc(O)c(C(C)(C)C)c1
AC50 [2]: 53.1 µM (active)
AC50 [13]: 19.3 µM (active)
AC50 [10]: 16.6 µM (active)
outcome [8]: inactive

Clc1ccc(C(c2ccccc2Cl)C(Cl)(Cl)Cl)cc1 (centres undefined)
outcome [5]: inactive
AC50 [9]: 0.0517 µM (active)
outcome [9]: inactive

Cc1cccc(C)c1N
outcome [2]: inactive
AC50 [8]: 0.0218 µM (active)

c1cc2ccc3cccc4ccc(c1)c2c34
outcome [15]: inactive

ClC1=C(Cl)[C@]2(Cl)[C@@H]3[C@H]4C[C@H]([C@@H]5O[C@H]45)[C@@H]3[C@@]1(Cl)C2(Cl)Cl
outcome [9]: inactive

ClC1=C(Cl)[C@]2(Cl)[C@@H]3[C@@H]4C[C@@H]([C@H]5O[C@@H]45)[C@@H]3[C@@]1(Cl)C2(Cl)Cl
outcome [12]: inactive
outcome [4]: inactive
outcome [8]: inactive

Cc1cc(O)ccc1Cl
AC50 [2]: 43.7 µM (active)
outcome [10]: inactive
outcome [9]: inactive

O=S(=O)(O)C(F)(F)C(F)(F)C(F)(F)C(F)(F)C(F)(F)C(F)(F)F
outcome [15]: inactive
outcome [13]: inactive
outcome [8]: inactive

Nc1ccc(-c2ccc(N)cc2)cc1
outcome [2]: inactive
AC50 [7]: 25 µM (active)
AC50 [10]: 12.8 µM (active)
outcome [8]: inactive
AC50 [19]: 14.3 µM (active)
AC50 [11]: 11.8 µM (active)

CO/C=C(/C(=O)OC)c1ccccc1COc1cccc(C(F)(F)F)n1
outcome [2]: inactive
outcome [8]: inactive

O=C(NC(=O)c1cc(F)c(F)cc1Cl)Nc1cc(F)ccc1N1CCC(C(=O)O)CC1
outcome [8]: inactive

CCOCCOC(C)=O
outcome [9]: inactive

Oc1c(Cl)c(Cl)c(Cl)c(Cl)c1Cl
outcome [15]: inactive
outcome [3]: inactive
outcome [4]: inactive
outcome [8]: inactive
outcome [9]: inactive

Nn1cnnc1
outcome [2]: inactive
outcome [8]: inactive
AC50 [16]: 10.9 µM (active)

C=CC(=O)NCNC(=O)C=C
outcome [2]: inactive
outcome [9]: inactive
